Laboratory results taken from PubChem BioAssay (NCI).
The panel holds about 83,000 compounds, 20% with a hit somewhere; the sample as a whole holds those more often.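 Growth was measured after 48 h exposure to one concentration of compound in 96-well plates. Values under 10 count as active.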 Unmarked numbers belong to inactive results. The source made the active and inactive calls.

What was measured:
Assay in all cases: NCI-60 one-dose screen, 48 h (100 = growth as untreated, 0 = no growth, -100 = all killed)
HCT-15 colon = conditions: 10 µM unless noted
SNB-75 CNS = conditions: 10 µM unless noted
SNB-19 CNS = conditions: 10 µM unless noted
U251 CNS = conditions: 10 µM unless noted
SK-MEL-5 melanoma = conditions: 10 µM unless noted
UACC-62 melanoma = conditions: 10 µM unless noted
LOX IMVI melanoma = conditions: 10 µM
SK-MEL-28 melanoma = conditions: 10 µM unless noted
SK-MEL-2 melanoma = conditions: 10 µM unless noted
EKVX NSCLC = conditions: 10 µM unless noted
SN12C renal = conditions: 10 µM unless noted
UO-31 renal = conditions: 10 µM unless noted
TK-10 renal = conditions: 10 µM unless noted
ACHN renal = conditions: 10 µM unless noted
CAKI-1 renal = conditions: 10 µM unless noted
A498 renal = conditions: 10 µM unless noted
CCRF-CEM leukemia = conditions: 10 µM unless noted
MOLT-4 leukemia = conditions: 10 µM unless noted
HT29 colon = conditions: 10 µM unless noted
PC-3 prostate = conditions: 10 µM unless noted

| SMILES | growth (HCT-15 colon) | growth (SNB-75 CNS) | growth (SNB-19 CNS) | growth (U251 CNS) | growth (SK-MEL-5 melanoma) | growth (UACC-62 melanoma) | growth (LOX IMVI melanoma) | growth (SK-MEL-28 melanoma) | growth (SK-MEL-2 melanoma) | growth (EKVX NSCLC) | growth (SN12C renal) | growth (UO-31 renal) | growth (TK-10 renal) | growth (ACHN renal) | growth (CAKI-1 renal) | growth (A498 renal) | growth (CCRF-CEM leukemia) | growth (MOLT-4 leukemia) | growth (HT29 colon) | growth (PC-3 prostate) |
| --- | --- | --- | --- | --- | --- | --- | --- | --- | --- | --- | --- | --- | --- | --- | --- | --- | --- | --- | --- | --- |
| OC(c1cc(C23CC4CC(CC(C4)C2)C3)nc2c(Cl)cc(Cl)cc12)C1CCCCN1 (stereo not drawn) | -65.7% (active) | -82% (active) | -58.4% (active) | -88.5% (active) | 9.05% (active) | -44.1% (active) | -51.2% (active) | -79.8% (active) | -73.5% (active) | -33.6% (active) | -61.4% (active) | -83.3% (active) | -88.1% (active) | -70.1% (active) | -54.5% (active) | -1.09% (active) | -45.3% (active) | -53.2% (active) | – | – |
| Cc1cc(C(=C2C=CC(=Nc3ccccc3)C=C2)c2ccc(Nc3ccccc3)cc2)ccc1N | – | -74.6% (active) | -55.4% (active) | -97.4% (active) | -95.9% (active) | -65.6% (active) | -93.8% (active) | -82.3% (active) | -87.4% (active) | -42.7% (active) | -63.5% (active) | -67.4% (active) | -64.7% (active) | -89.8% (active) | -56.6% (active) | -78.8% (active) | 3.34% (active) | 22.2% | -75.4% (active) | -60.4% (active) |
| Clc1ccccc1C(c1ccccc1)(c1ccccc1)n1ccnc1 | – | 44.1% | 58.4% | 42% | -87% (active) | 40.8% | 36% | 55.5% | 48.3% | 25.9% | 48.2% | 12.1% | – | 32.7% | 20.6% | 58.7% | 21.5% | 17.3% | 27.4% | 19.6% |
| O=C(/C=C/c1ccccc1)c1ccccc1O | 67.3% | – | 80.1% | 61.1% | 94.9% | 85.8% | 34.9% | 93.9% | 98.6% | 89.2% | – | 64.6% | 94.3% | 87% | 75.2% | 98.3% | 55.1% | 70.2% | – | 92.9% |
| O=C(c1ccccc1)C(O)C(Br)(CBr)c1ccccc1 (stereo not drawn) | 86.5% | – | 90.5% | 81.7% | 85.6% | – | 46.6% | 101% | – | 108% | 91.6% | 96.3% | 87.6% | 93.2% | 102% | – | 50% | 75.1% | – | 70.2% |
| CC1(C)N=c2cc3c(cc2N1c1ccc(Cl)cc1)=Nc1ccccc1N3c1ccc(Cl)cc1 | 33.2% | 1.77% (active) | 66.5% | 39.3% | 37.8% | 69.1% | 40.5% | 86.6% | -1.35% (active) | – | – | – | 65.2% | – | 44.2% | 26.7% | -25.3% (active) | -32.2% (active) | – | – |
| Cc1cc2nc(CC(=O)c3ccncc3)c(=O)[nH]c2cc1C | 94.6% | 86.2% | – | 77.2% | 98.1% | 88.9% | 106% | 109% | 115% | 56.1% | 84.7% | – | 107% | 93.6% | 82.9% | 98.4% | 93.6% | 104% | – | 95.6% |
| Cc1ccc(NC2=CC(=O)C(=O)c3ccccc32)cc1 | 11.2% | – | – | 15.4% | -98.4% (active) | -33.9% (active) | 0.472% (active) | -23.5% (active) | 4.01% (active) | – | -39.2% (active) | – | 42.4% | 21.9% | 35.5% | 63.2% | 27% | 28.7% | – | 28% |
